Records with an inconclusive call do not appear. Active and inactive are the calls of the source.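 The calls were made as follows, unless noted: active = viability loss from added drug above about 55%, and viability with drug at most 40%, in both replicates (limit read from the data, passing the limit was not always enough); inconclusive = both conditions met in only one replicate; inactive = neither replicate meets both conditions.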
What was measured:
[1] = reduced viability of SK-BR-3 breast cancer cells – cell-based, 24 h, human, pilot screen (AID 572;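 active = viability at or below 10% of carrier control in both of two separate runs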;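 also: compound exposure lasted between 18 and 24 h rather than exactly 24 h; 100% = carrier-treated control wells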); settings: SK-BR-3 viability, CellTiter-Glo luminescence, at 10 µM, stronger effect = lower value
[2] = HUVEC growth inhibition – cell-based, human, primary screen (AID 575;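 active = viability at or below 30% in both replicate assays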;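 also: 100% = median of untreated cell wells with 0.1% DMSO on each plate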); settings: HUVEC proliferation, CellTiter-Glo luminescence, 72 h; at 10 µM; stronger effect = lower value
[3] = H69AR cell proliferation blockers – human, duplicate replicates, primary screen (AID 580;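 active = viability at or under a set limit in both replicates, limit being median viability minus 3 SD, cut at about 48% in these data, passing the limit was not always enough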;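 also: 100% = mean luminescence of untreated wells and 0% = no signal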); settings: H69AR lung tumor cells viability, ATP luminescence, 72 h; at 10 µM; stronger effect = lower value
[4] = MRP1 drug-resistance reversers in H69AR cells – cell-based, doxorubicin co-treatment, pilot screen (AID 601); settings: CellTiter-Glo, 72 h, at 10 µM; for differential viability (reversal): stronger effect = higher value
[5] = yeast transport mutant growth inhibition pilot in 384-well plates, post-Golgi transport modulator project (AID 636; in the data active = inhibition above about 31%); settings: absorbance 615 nm, about 18 h, stronger effect = higher value
[6] = growth suppression of yeast trafficking mutant, preliminary HTS, modulators of trafficking downstream of Golgi apparatus project, 1536-format plate, OD 615 nm (AID 637; in the data active = inhibition above about 30%); settings: yeast transport mutant growth, absorbance 615 nm, 18 h; stronger effect = higher value
[7] = S. cerevisiae growth inhibition in permissive medium (OD615), pilot counter-assay for S. cerevisiae lifespan shortening project, permissive growth control (AID 705;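 active = growth inhibition above 25% in both replicates, a cutoff set 3 SD above the mean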); settings: OD615, 24 h, at 10 µM, stronger effect = higher value
[8] = S. cerevisiae growth inhibition in restrictive medium, OD615, pilot screen, restrictive growth control, yeast lifespan reduction project (AID 706;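 active = growth inhibition above a set limit, 3 SD over mean compound inhibition, in both replicates, cut at about 43% in these data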;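 also: modified DeaD lifespan yeast strain shifted to restrictive glucose medium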); settings: OD615, 48 h, at 10 µM, stronger effect = higher value
[9] = doxorubicin toxicity protection in MRP-1 cells – H69AR cells, CellTiter-Glo, duplicate, MRP-1 activator project, pilot screen (AID 807;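 active = viability increase at or above a cutoff of the median across tested compounds plus 3 SD, cut at about 8.5% in these data, passing the limit was not always enough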;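 also: compound pretreatment 18-22 h then 72 h combined with doxorubicin; 0% = doxorubicin alone and 100% = vehicle without doxorubicin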); settings: H69AR viability with doxorubicin, CellTiter-Glo luminescence; at 10 µM; stronger effect = higher value
[10] = viability of HCT116 without oncogenic beta-catenin – human colon tumor cells, pilot screen (AID 823;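 active = cell viability at or below a set limit in both duplicate runs, the limit being the all-compound median minus 4 SD, cut at about 23% in these data, passing the limit was not always enough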;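 also: 0% = wells killed by 20 µM Hyamine and 100% = untreated DMSO cell wells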); settings: HCT116 beta-catenin knockout viability, CellTiter-Glo, 60 h; at 10 µM; stronger effect = lower value
[11] = viability of PTEN-null HCT116 cells – cell-based, HCT116 clonal line, CellTiter-Glo, pilot screen (AID 824;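 active = viability at or below 27.92% in each of two runs, the all-compound median minus 4 SD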;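 also: 0% = 20 µM Hyamine control and 100% = vehicle cell control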); settings: HCT116 PTEN-deleted viability, 60 h, at 10 µM, stronger effect = lower value
[12] = RAM pathway blockade in budding yeast – dse1pr::URA3 reporter, 5-FOA selection, pilot screen (AID 869;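 active = inhibition over a set limit, the all-compound mean plus 3 SD, in both replicate runs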;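 also: 0% = DMSO wells with no growth and 100% = 10 µM 1-NA-PP1 with full growth; RAM network block rescues cells from 5-FOA so hits raise OD615 growth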); settings: S. cerevisiae dse1pr::URA3 5-FOA growth, OD615, 2 d; at 10 µM; stronger effect = higher value; strain carries analog-sensitive mutant Cbk1 kinase
[13] = RAM signaling pathway blockade in yeast – S. cerevisiae, Pdr1DBD-CYC8 efflux-inhibited sensitized strain, primary screen (AID 1298;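 active = RAM network inhibition above 8.4% in each of two replicates, 3 SD over the compound average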;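 also: 0% = DMSO untreated cells without growth and 100% = 10 µM 1-NA-PP1 full growth; higher means more yeast growth rescued from 5-FOA killing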); settings: S. cerevisiae cbk1-as DSE1-URA3 strain, 5-FOA growth OD615, 2 d; at 50 µM; stronger effect = higher value
[14] = H69AR cells + 2 uM doxorubicin, measured here: viability with 2 uM doxorubicin, stronger effect = lower value
[15] = H69AR cells, compound alone cytotoxicity

O=C(Nc1ncc(Cc2ccccc2)s1)C1CCCO1 (stereo not given)
inactive: viability [1] 91.5% | viability [2] 84.3% | viability [3] 103% | differential viability (reversal) ([4]; H69AR cells + 2 uM doxorubicin) 10.9% | inhibition [5] -4.67% | inhibition [6] -9.34% | growth inhibition [7] -14.2% | growth inhibition [8] 3.14% | viability increase [9] 1.91% | viability [10] 103% | viability [11] 103% | inhibition [12] 0.015% | RAM network inhibition [13] -2.16%
103%: viability [4, 15]
92.2%: viability [4, 14]

COc1cccc(C2C(C(=O)c3cccs3)=C(O)C(=O)N2CCCn2ccnc2)c1OC (stereo not given)
109%: viability [4, 15]
inactive: viability [1] 130% | viability [2] 102% | viability [3] 109% | differential viability (reversal) ([4]; H69AR cells + 2 uM doxorubicin) 20.9% | inhibition [5] -7.47% | inhibition [6] 3.09% | growth inhibition [7] -6.37% | growth inhibition [8] 1.34% | viability increase [9] -1.56% | viability [10] 89.1% | viability [11] 89.5% | inhibition [12] 0.145% | RAM network inhibition [13] 0.92%
88.3%: viability [4, 14]

Cc1cc(C)nc(SCc2ccc3nonc3c2)n1
73.5%: viability [4, 14]
inactive: viability [1] 99% | viability [2] 89.9% | viability [3] 89.2% | differential viability (reversal) ([4]; H69AR cells + 2 uM doxorubicin) 15.7% | inhibition [5] -6.53% | inhibition [6] -0.18% | growth inhibition [7] -9.08% | growth inhibition [8] -6.27% | viability increase [9] -0.41% | viability [10] 96.3% | viability [11] 98% | inhibition [12] 0.535% | RAM network inhibition [13] 3.64%
89.2%: viability [4, 15]

Cc1ccc(C(=O)Nc2ccc(Cl)cn2)cc1S(=O)(=O)N1CCOCC1
81.5%: viability [4, 15]
inactive: viability [1] 90% | viability [2] 78.3% | viability [3] 81.5% | differential viability (reversal) ([4]; H69AR cells + 2 uM doxorubicin) -11.5% | inhibition [5] 0.39% | inhibition [6] 5% | growth inhibition [7] -3.23% | growth inhibition [8] 0.715% | viability increase [9] 1.52% | viability [10] 86.4% | viability [11] 79.9% | inhibition [12] 1.39% | RAM network inhibition [13] 5.97%
93%: viability [4, 14]

COCCN1C=C(C(=O)OC)C(c2cc3c(cc2Br)OCO3)C(C(=O)OC)=C1
81.2%: viability [4, 14]
84.5%: viability [4, 15]
inactive: viability [1] 97% | viability [2] 89.2% | viability [3] 84.5% | differential viability (reversal) ([4]; H69AR cells + 2 uM doxorubicin) 3.38% | inhibition [5] -4.13% | inhibition [6] -1.09% | growth inhibition [7] -12.8% | growth inhibition [8] -14.6% | viability increase [9] -1.16% | viability [10] 58.3% | viability [11] 58.6% | inhibition [12] 0.41% | RAM network inhibition [13] 0.62%

O=C(/C=C/N1CCOCC1)c1ccc(-c2ccccc2)cc1
inactive: viability [1] 104% | viability [2] 81.8% | viability [3] 89.5% | differential viability (reversal) ([4]; H69AR cells + 2 uM doxorubicin) 7.73% | inhibition [5] -5.07% | inhibition [6] -2% | viability increase [9] -1.77% | viability [10] 88.4% | viability [11] 80.6% | inhibition [12] -0.475% | RAM network inhibition [13] -1.36%
81.8%: viability [4, 14]
active: growth inhibition [7] 99.4% | growth inhibition [8] 100%
89.5%: viability [4, 15]

C(=N\n1cnnc1)/c1cccc(OCCOc2ccccc2)c1
inactive: viability [1] 76% | viability [2] 96.2% | viability [3] 94.6% | differential viability (reversal) ([4]; H69AR cells + 2 uM doxorubicin) 4.15% | inhibition [5] -4.53% | inhibition [6] 2% | growth inhibition [7] -7.18% | growth inhibition [8] 13.9% | viability increase [9] 0.62% | viability [10] 89% | viability [11] 94.9% | inhibition [12] 1.81% | RAM network inhibition [13] 0.17%
94.6%: viability [4, 15]
90.5%: viability [4, 14]

Cc1ccc(N2C(=O)c3oc4ccccc4c(=O)c3C2c2cccc(O)c2)nc1 (stereo not given)
103%: viability [4, 14]
91.8%: viability [4, 15]
inactive: viability [1] 102% | viability [2] 59.1% | viability [3] 91.8% | differential viability (reversal) ([4]; H69AR cells + 2 uM doxorubicin) -11.7% | inhibition [5] 0.9% | inhibition [6] 2.17% | growth inhibition [7] -6.7% | growth inhibition [8] -3.53% | viability increase [9] 1.12% | viability [10] 73.1% | viability [11] 71.7% | inhibition [12] 3.22% | RAM network inhibition [13] 7.27%

O=C(O)CC(C(=O)Nc1cccc(C(F)(F)F)c1)C1CCCO1 (stereo not given)
inactive: viability [1] 76% | viability [2] 108% | viability [3] 97.6% | differential viability (reversal) ([4]; H69AR cells + 2 uM doxorubicin) 3.26% | inhibition [5] -3.33% | inhibition [6] -8% | growth inhibition [7] -10.5% | growth inhibition [8] -6.54% | viability increase [9] 1.01% | viability [10] 104% | viability [11] 100% | inhibition [12] -0.115% | RAM network inhibition [13] 2.56%
94.3%: viability [4, 14]
97.6%: viability [4, 15]

COc1ccccc1OCCNC(=O)c1cccs1
91.1%: viability [4, 15]
inactive: viability [1] 84% | viability [2] 115% | viability [3] 91.1% | differential viability (reversal) ([4]; H69AR cells + 2 uM doxorubicin) 9.52% | inhibition [5] -3.33% | inhibition [6] -0.18% | growth inhibition [7] -6.5% | growth inhibition [8] 3.83% | viability increase [9] 0.85% | viability [10] 97.9% | viability [11] 103% | inhibition [12] 1.21% | RAM network inhibition [13] 7.11%
81.6%: viability [4, 14]
